Results filed as inconclusive are left out. The source made the active and inactive calls. Unless noted, calls follow the shape of the dose curve; as a rule, active = well fitted curve in the direction sought with a large enough effect in the repeat runs; inconclusive = weak or mixed curves; inactive = no such curve, though single readings can be large; an effect the other way counts as inactive or inconclusive.
Experiments:
[1] = qHTS assay to identify aromatase inhibitors - cell viability counter screen (AID 743084);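 also: cells stimulated with testosterone during compound exposure; nearly all actives have a fitted effect of over 55% in size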
[2] = target: Peroxisome proliferator-activated receptor gamma (Homo sapiens) (UniProt P37231); assay: qHTS assay to identify small molecule agonists of the peroxisome proliferator-activated receptor gamma (PPARg) signaling pathway (AID 743094; active = well fitted activation curve with a large enough effect in the signal ratio in the repeat runs, not every such curve was filed as active; the % refers to the signal ratio)
Sequence of Peroxisome proliferator-activated receptor gamma (Homo sapiens) (P37231 whole entry, looked up): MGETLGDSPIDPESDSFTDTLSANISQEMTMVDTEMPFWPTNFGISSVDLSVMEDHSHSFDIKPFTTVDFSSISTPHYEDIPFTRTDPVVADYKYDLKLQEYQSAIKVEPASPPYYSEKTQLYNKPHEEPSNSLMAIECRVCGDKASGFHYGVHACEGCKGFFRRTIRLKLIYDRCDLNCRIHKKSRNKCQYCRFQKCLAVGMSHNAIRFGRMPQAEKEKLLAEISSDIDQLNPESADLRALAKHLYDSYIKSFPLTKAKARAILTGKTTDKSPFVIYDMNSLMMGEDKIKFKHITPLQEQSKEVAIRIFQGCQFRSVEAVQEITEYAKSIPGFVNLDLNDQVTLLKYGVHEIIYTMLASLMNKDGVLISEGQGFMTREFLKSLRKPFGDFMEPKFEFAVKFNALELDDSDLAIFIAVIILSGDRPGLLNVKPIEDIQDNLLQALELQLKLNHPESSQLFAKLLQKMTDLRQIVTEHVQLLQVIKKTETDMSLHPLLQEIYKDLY
Method in brief: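 Beta-lactamase FRET fluorescence was the read-out after a 1 h room-temperature substrate step, following 17 h compound treatment at 37C of HEK293H cells expressing a UAS-driven bla reporter responsive to PPARg.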

[3] = target: Peroxisome proliferator-activated receptor gamma (Homo sapiens) (UniProt P37231); assay: qHTS assay to identify small molecule antagonists of the peroxisome proliferator-activated receptor gamma (PPARg) signaling pathway (AID 743191; calls by dose curve; also: series mostly up to about 63 µM; nearly all actives have a fitted effect of over 30% in size)
Method in brief: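 GeneBLAzer PPARg UAS-bla HEK293H cells, 5 h post-plating, exposed to compounds 17 h at 37C. LiveBLAzer B/G FRET substrate added for 1 h at room temperature; beta-lactamase reporter read by fluorescence intensity.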

[4] = qHTS assay to identify small molecule antagonists of the peroxisome proliferator-activated receptor gamma (PPARg) signaling pathway - cell viability counter screen (AID 743194); also: nearly all actives have a fitted effect of over 55% in size
Method in brief: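 Cytotoxicity counter screen in PPARg-bla HEK293H cells, same wells as reporter assay. Compounds plus 50 nM rosiglitazone (final) for 17 h at 37 C, then viability read by CellTiter-Glo luminescence.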

[5] = qHTS assay for small molecule agonists of the antioxidant response element (ARE) signaling pathway (AID 743202; active = well fitted activation curve with a large enough effect in the signal ratio in the repeat runs, not every such curve was filed as active; the % refers to the signal ratio)
Method in brief: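 Agonist mode reporter screen: HepG2 cells with ARE-controlled beta-lactamase are incubated with test compounds for 16 h at 37 C, and beta-lactamase activity is measured as fluorescence of cleaved B/G FRET substrate.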

[6] = qHTS assay for small molecule agonists of the antioxidant response element (ARE) signaling pathway - cell viability counter screen (AID 743203; calls by dose curve; also: nearly all actives have a fitted effect of over 55% in size)
Method in brief: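 HepG2 cells carrying ARE-driven beta-lactamase; 2,000 cells/well; 5 hrs plating; compound pinned from DMSO; 16 hrs 37C/5% CO2; CellTiter-Glo added; 30 min RT; luminescence.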

[7] = qHTS assay for small molecule activators of the heat shock response signaling pathway - cell viability counter screen (AID 743209); also: nearly all actives have a fitted effect of over 50% in size
Method in brief: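 Luminescence from CellTiter-Glo, added after the beta-lactamase FRET read, gave the viability signal. Cells were HSE-bla HeLa treated with DMSO-dissolved compounds for 5 h at 37 C following overnight plating.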

[8] = qHTS assay for small molecule activators of the heat shock response signaling pathway (AID 743210; active = well fitted activation curve with a large enough effect in the signal ratio in the repeat runs, with a control signal flat, not every such curve was filed as active; the % refers to the signal ratio;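 also: HeLa cells with beta-lactamase reporter driven by heat shock elements; series mostly up to about 63 µM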)
Method in brief: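 Quantitative high-throughput format using an engineered HeLa line in which heat shock response elements drive beta-lactamase; after 5 h with compound, cells received a B/G FRET substrate and fluorescence was read.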

[9] = qHTS assay to identify small molecule agonists of the peroxisome proliferator-activated receptor delta (PPARd) signaling pathway - cell viability counter screen (AID 743211); also: nearly all actives have a fitted effect of over 55% in size
Method in brief: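 PPARd-bla HEK293H cells (UAS-beta-lactamase reporter) were treated with compounds for 17 h at 37 C. Viability was then read in the same wells by CellTiter-Glo luminescence after 30 min at room temperature.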

[10] = target: Peroxisome proliferator-activated receptor delta (Homo sapiens) (UniProt Q03181); assay: qHTS assay to identify small molecule agonists of the peroxisome proliferator-activated receptor delta (PPARd) signaling pathway (AID 743212; calls by dose curve)
Sequence of Peroxisome proliferator-activated receptor delta (Homo sapiens) (Q03181 whole entry, looked up): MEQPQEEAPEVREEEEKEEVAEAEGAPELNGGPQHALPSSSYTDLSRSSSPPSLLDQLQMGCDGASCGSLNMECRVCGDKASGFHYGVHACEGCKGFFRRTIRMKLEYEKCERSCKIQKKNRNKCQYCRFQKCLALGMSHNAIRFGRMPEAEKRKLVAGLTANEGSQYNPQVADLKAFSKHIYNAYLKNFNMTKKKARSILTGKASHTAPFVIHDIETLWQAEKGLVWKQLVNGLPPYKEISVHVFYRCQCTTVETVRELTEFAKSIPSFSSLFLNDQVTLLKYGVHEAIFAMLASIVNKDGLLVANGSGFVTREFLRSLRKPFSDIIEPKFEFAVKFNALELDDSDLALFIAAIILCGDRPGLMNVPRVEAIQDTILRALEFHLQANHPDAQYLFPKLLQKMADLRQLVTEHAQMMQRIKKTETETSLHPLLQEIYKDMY
Method in brief: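 Quantitative high-throughput agonist screen in a HEK293H beta-lactamase reporter line under UAS control. Compounds in DMSO, at 37 C. Fluorescence read after 2 h with FRET substrate at room temperature.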

[11] = qHTS assay to identify small molecule antagonists of the peroxisome proliferator-activated receptor delta (PPARd) signaling pathway - cell viability counter screen (AID 743213); also: nearly all actives have a fitted effect of over 50% in size
Method in brief: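 Same-well viability: cells pre-incubated 5 h, dosed with compound plus 300 nM L165041, kept 17 h at 37 C, FRET substrate 2 h RT, then CellTiter-Glo 30 min RT and luminescence.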

[12] = target: Peroxisome proliferator-activated receptor delta (Homo sapiens) (UniProt Q03181); assay: qHTS assay to identify small molecule antagonists of the peroxisome proliferator-activated receptor delta (PPARd) signaling pathway (AID 743215; active = well fitted inhibition curve with a large enough effect in the signal ratio in the repeat runs, not every such curve was filed as active; the % refers to the signal ratio;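 also: cells stimulated with agonist L165041 at 300 nM final during compound exposure; series mostly up to about 62 µM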)
Method in brief: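 Read-out is beta-lactamase FRET fluorescence, measured 2 h after substrate addition at room temperature. Beforehand, UAS-bla HEK293H cells carrying the PPARd reporter were exposed to compounds with L165041 at 300 nM final for 17 h at 37 C.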

[13] = qHTS assay to identify small molecule agonists of the farnesoid-X-receptor (FXR) signaling pathway - cell viability counter screen (AID 743218); also: nearly all actives have a fitted effect of over 45% in size
Method in brief: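 HEK 293T FXR-bla cells; 5 h pre-incubation, 16 h compound exposure at 37 C; LiveBLAzer substrate 2 h RT, then CellTiter-Glo 30 min RT, luminescence.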

[14] = qHTS assay to identify small molecule antagonists of the farnesoid-X-receptor (FXR) signaling pathway - cell viability counter screen (AID 743221; active = well fitted cell-killing curve with a large enough effect in the repeat runs, not every such curve was filed as active; also: nearly all actives have a fitted effect of over 50% in size)
Method in brief: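 FXR-UAS-bla HEK 293T cells were treated with test compounds plus chenodeoxycholic acid (50 uM final) for 16 h at 37 C. Cell viability in the same wells was then read as CellTiter-Glo luminescence after 30 min at room temperature.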

[15] = qHTS assay to identify small molecule that activate the aryl hydrocarbon receptor (AhR) signaling pathway - cell viability counter screen (AID 743086);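 also: HepG2 liver cells carrying the AhR DRE luciferase reporter; series mostly up to about 70 µM; nearly all actives have a fitted effect of over 45% in size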
Method in brief: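 HepG2-AhR-luc (HG2L7.5c1) cells, 4000/well, treated 24 h at 37 C with compound; viability measured as CellTiter-Fluor fluorescence after 30 min in the same wells as the luciferase read.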

[16] = target: Bile acid receptor (Homo sapiens) (UniProt Q96RI1); assay: qHTS assay to identify small molecule antagonists of the farnesoid-X-receptor (FXR) signaling pathway (AID 743217; active = well fitted inhibition curve with a large enough effect in the signal ratio in the repeat runs, not every such curve was filed as active; the % refers to the signal ratio)
Sequence of Bile acid receptor (Homo sapiens) (Q96RI1 whole entry, looked up): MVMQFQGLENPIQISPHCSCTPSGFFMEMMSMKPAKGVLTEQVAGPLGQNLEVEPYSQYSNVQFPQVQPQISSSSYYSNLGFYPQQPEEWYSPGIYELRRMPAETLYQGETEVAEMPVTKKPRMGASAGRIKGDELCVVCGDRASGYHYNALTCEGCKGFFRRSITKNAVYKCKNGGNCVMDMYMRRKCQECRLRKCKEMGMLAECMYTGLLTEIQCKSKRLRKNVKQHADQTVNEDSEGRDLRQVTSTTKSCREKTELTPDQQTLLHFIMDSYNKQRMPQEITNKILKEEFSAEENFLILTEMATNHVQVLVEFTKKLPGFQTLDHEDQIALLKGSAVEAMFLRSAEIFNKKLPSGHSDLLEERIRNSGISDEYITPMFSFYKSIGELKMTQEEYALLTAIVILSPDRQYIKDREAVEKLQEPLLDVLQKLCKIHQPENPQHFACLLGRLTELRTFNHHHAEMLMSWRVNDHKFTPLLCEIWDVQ
Method in brief: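 HEK 293T FXR-UAS-bla, 5000 cells/well; compound + CDCA 50 uM final; 16 h, 37 °C; B/G FRET substrate 2 h RT; fluorescence.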

[17] = target: Bile acid receptor (Homo sapiens) (UniProt Q96RI1); assay: qHTS assay to identify small molecule agonists of the farnesoid-X-receptor (FXR) signaling pathway (AID 743220; active = well fitted activation curve with a large enough effect in the signal ratio in the repeat runs, not every such curve was filed as active; the % refers to the signal ratio)
Method in brief: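 Beta-lactamase reporter under UAS control in GeneBLAzer FXR HEK 293T cells (5000/well) measured with LiveBLAzer FRET substrate after 2 h at room temperature. Compound exposure lasted 16 h at 37C.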

[18] = target: Vitamin D3 receptor (Homo sapiens) (UniProt P11473); assay: qHTS assay to identify small molecule agonists of the vitamin D receptor (VDR) signaling pathway (AID 743222; calls by dose curve)
Sequence of Vitamin D3 receptor (Homo sapiens) (P11473 whole entry, looked up): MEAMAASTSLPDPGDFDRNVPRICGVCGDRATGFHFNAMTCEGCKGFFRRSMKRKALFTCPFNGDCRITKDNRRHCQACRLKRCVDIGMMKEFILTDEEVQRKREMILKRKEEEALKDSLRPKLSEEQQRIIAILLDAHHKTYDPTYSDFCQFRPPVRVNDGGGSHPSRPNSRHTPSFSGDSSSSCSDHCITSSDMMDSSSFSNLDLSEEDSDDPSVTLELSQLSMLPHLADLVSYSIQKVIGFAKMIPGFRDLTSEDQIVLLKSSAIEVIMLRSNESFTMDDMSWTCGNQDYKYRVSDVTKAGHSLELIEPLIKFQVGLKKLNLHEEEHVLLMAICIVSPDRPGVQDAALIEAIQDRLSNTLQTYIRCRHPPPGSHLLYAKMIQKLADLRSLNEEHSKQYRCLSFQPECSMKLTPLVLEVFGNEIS
Method in brief: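 VDR-bla cells, 2,000/well; 4 h preincubation 37C; cpd (DMSO) 16 h; LiveBLAzer B/G substrate 2 h RT; fluorescence intensity read.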

[19] = target: Vitamin D3 receptor (Homo sapiens) (UniProt P11473); assay: qHTS assay to identify small molecule antagonists of the vitamin D receptor (VDR) signaling pathway (AID 743223; active = well fitted inhibition curve with a large enough effect in the signal ratio in the repeat runs, not every such curve was filed as active; the % refers to the signal ratio)
Method in brief: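 VDR-bla cells were plated, incubated 4 h at 37C, then given compound and 1alpha,25-dihydroxyvitamin D3 (3 nM final). After 16 h at 37C, LiveBLAzer B/G FRET substrate was added for 2 h at room temperature and fluorescence read.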

[20] = target: Aryl hydrocarbon receptor (Homo sapiens) (UniProt P35869); assay: qHTS assay to identify small molecule that activate the aryl hydrocarbon receptor (AhR) signaling pathway (AID 743085);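 also: HG2L7.5c1 human HepG2 liver cells with stably integrated DRE-driven firefly reporter; series mostly up to about 70 µM; nearly all actives have a fitted effect of over 15% in size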
Sequence of Aryl hydrocarbon receptor (Homo sapiens) (P35869 whole entry, looked up): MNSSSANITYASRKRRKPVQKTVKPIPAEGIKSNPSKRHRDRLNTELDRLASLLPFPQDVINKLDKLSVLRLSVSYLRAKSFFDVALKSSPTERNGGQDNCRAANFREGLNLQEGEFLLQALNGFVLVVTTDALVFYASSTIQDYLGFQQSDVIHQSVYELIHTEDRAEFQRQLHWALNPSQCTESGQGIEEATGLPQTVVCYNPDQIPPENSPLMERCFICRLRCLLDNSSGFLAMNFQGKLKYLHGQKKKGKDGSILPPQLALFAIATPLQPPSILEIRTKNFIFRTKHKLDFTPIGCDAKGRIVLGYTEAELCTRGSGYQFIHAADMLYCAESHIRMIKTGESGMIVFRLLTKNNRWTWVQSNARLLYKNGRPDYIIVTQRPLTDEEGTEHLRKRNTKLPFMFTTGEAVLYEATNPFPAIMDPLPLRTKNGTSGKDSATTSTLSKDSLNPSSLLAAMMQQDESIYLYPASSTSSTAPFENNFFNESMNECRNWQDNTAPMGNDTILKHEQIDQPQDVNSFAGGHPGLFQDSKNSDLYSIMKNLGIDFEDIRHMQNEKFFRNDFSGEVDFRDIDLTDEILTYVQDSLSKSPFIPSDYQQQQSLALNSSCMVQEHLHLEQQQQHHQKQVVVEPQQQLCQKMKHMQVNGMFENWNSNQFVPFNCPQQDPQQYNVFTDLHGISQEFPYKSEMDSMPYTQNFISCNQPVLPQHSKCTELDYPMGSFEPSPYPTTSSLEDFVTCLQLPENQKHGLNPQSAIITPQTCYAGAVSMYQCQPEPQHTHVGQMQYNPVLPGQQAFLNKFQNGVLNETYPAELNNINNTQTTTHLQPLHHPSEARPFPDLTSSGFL
Method in brief: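 HepG2 cells (HG2L7.5c1) stably carrying a firefly luciferase reporter driven by 20 dioxin responsive elements were exposed to compound for 24 h at 37C after a 5 h settling period; luminescence rise (ONE-Glo) indicated activation.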
% is scaled to controls: 0 for no effect and ±100 for the full control effect.

CCCCCCCCCCCCCC=O
inactive: activity change, negative = cytotoxicity [1] -6.33% [at 8.47 µM] | activation [2] -7.22% [at 7.08 µM] | ratio activity, negative = inhibition [3] -1.51% [at 5.95 µM] | activity change, negative = cytotoxicity [4] 14.4% [at 5.95 µM] | activation [5] -7.51% [at 8.36 µM] | viability change, negative = cytotoxic [6] 1.02% [at 8.36 µM] | activity change, negative = cytotoxicity [7] -3.36% [at 5.95 µM] | activation [8] -0.951% [at 5.95 µM] | activity change, negative = cytotoxicity [9] 7.31% [at 5.95 µM] | activation [10] 0.125% [at 5.95 µM] | viability change, negative = cytotoxic [11] -6.97% [at 6.26 µM] | ratio activity, negative = inhibition [12] -0.712% [at 6.26 µM] | viability change, negative = cytotoxic [13] 0% [at 5.95 µM] | activity change, negative = cytotoxicity [14] -2.35% [at 5.95 µM]

COC(=O)CCSCCC(=O)OC
inactive: Potency [15] | outcome [4] | Potency [5] | Potency [6] | outcome [7] | outcome [8] | Potency [9] | outcome [10] | Potency [11] | outcome [16] | outcome [17] | Potency [14]

Cc1[nH]c(=O)c(C#N)cc1-c1ccc2nccn2c1
inactive: Potency [15] | outcome [4] | Potency [5] | Potency [6] | outcome [7] | outcome [8] | Potency [9] | outcome [10] | Potency [11] | Potency [12] | Potency [13] | Potency [14] | outcome [18] | outcome [19]

CC(C)=CCCC(C)CC(=O)O (stereo not drawn)
inactive: Potency [20] | Potency [15] | outcome [2] | outcome [4] | Potency [5] | Potency [6] | outcome [7] | outcome [8] | outcome [10] | Potency [11] | Potency [12] | Potency [13] | Potency [14] | outcome [18] | outcome [19]

CN(C(=O)c1c(O)c2ccccc2n(C)c1=O)c1ccccc1
inactive: Potency [1] | Potency [15] | outcome [2] | outcome [4] | Potency [5] | Potency [6] | outcome [7] | outcome [8] | Potency [9] | outcome [10] | Potency [11] | Potency [13] | Potency [14] | outcome [18] | outcome [19]

Cc1cccc(C)c1NC(=O)C(C)N (stereo not drawn)
inactive: Potency [1] | Potency [15] | Potency [6] | outcome [7] | outcome [8] | Potency [9] | outcome [10] | Potency [11] | Potency [12] | Potency [13] | Potency [14] | outcome [18] | outcome [19]

Brc1c(NC2=NCCN2)ccc2nccnc12
inactive: Potency [1] | Potency [15] | outcome [4] | Potency [5] | Potency [6] | outcome [7] | outcome [8] | Potency [9] | Potency [11] | Potency [13] | Potency [14] | outcome [18] | outcome [19]

CCOC(=O)CC(C)=O
inactive: Potency [15] | outcome [4] | Potency [5] | Potency [6] | outcome [7] | outcome [8] | Potency [9] | Potency [11] | Potency [14] | outcome [18]

C=CCOCC(CC)(CO)COCC=C
inactive: Potency [15] | outcome [4] | Potency [5] | Potency [6] | outcome [7] | outcome [8] | Potency [9] | outcome [10] | Potency [11] | Potency [13] | Potency [14] | outcome [19]

Reference: PubChem BioAssay (Tox21)
